Experimental findings from publication PMC4336329 (PLoS ONE, 2015) are described below.

The whole screen tested about 310,000 compounds, of which about 2,200 (0.71%) showed an effect of 50% or more. The effect is printed as a negative number. The list comes from a sample in which strong results are over-represented; it also holds similar structures and randomly drawn compounds.

In this assay the target is human ether-à-go-go-related gene (hERG) potassium channel (human, UniProt Q12809). Description: primary screen, population patch clamp on CHO cells stably expressing hERG; higher = less effect of the substance.
human ether-à-go-go-related gene (hERG) potassium channel, sequence (Q12809 whole entry, looked up): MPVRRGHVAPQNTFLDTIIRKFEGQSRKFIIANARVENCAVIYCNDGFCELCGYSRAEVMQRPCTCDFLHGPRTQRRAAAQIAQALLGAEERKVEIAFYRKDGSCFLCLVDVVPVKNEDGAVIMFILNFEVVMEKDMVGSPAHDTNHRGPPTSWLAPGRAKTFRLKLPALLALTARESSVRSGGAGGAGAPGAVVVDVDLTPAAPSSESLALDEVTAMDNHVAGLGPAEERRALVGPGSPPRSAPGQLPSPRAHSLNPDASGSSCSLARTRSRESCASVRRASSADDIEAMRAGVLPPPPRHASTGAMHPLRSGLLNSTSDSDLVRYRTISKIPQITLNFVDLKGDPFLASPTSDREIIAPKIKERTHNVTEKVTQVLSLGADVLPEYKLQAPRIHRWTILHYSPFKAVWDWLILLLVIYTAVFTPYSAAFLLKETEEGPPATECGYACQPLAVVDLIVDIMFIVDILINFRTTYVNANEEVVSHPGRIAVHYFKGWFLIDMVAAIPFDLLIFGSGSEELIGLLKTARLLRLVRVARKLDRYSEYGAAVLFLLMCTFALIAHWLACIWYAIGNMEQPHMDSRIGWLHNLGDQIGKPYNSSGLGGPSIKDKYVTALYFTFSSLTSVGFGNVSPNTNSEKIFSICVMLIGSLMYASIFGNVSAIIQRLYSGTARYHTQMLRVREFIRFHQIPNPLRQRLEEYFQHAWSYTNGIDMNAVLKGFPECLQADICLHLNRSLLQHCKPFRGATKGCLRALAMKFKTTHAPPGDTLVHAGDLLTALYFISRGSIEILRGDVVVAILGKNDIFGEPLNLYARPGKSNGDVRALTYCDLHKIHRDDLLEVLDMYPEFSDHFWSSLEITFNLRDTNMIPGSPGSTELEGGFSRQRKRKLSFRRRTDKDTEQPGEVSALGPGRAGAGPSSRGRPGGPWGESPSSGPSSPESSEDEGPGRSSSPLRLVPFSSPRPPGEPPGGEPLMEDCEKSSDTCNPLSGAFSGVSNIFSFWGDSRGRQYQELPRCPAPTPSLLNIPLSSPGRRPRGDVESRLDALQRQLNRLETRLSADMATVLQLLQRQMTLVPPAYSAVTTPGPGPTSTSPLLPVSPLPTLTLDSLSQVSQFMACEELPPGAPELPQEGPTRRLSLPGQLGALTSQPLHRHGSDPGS
On to `Nc1cccc(Cl)c1N1CCOCC1`, for which the “hERG current change (%, negative = inhibition) at 1uM” value came out at 9%.
With `CC[n+]1c(/C=C/C=C/N(C(C)=O)c2ccccc2)sc2ccccc21.[I-]`, the “hERG current change (%, negative = inhibition) at 1uM” value is reported as -52.2%.
Regarding `COc1ccc(C(=O)NC2CC2)cc1OC1CCN(Cc2ccc(F)cc2Cl)CC1`, the “hERG current change (%, negative = inhibition) at 1uM” value is on record as -62%.
As for `CSc1ccc(S(=O)(=O)N2CCC(C(=O)Nc3ccccc3C(F)(F)F)CC2)cc1`, the figure is 11.7%.
For `CCN(CCCC(=O)c1ccc(F)cc1)CCc1ccccc1.Cl`, the “hERG current change (%, negative = inhibition) at 1uM” value is listed as -86.5%.
Under `O=C(Nc1ccc(F)cc1)c1nc[nH]c1C(=O)O` stands 18.5%; under `CC1(C)C2CC=C(/C=N/NC(=O)C(N)=O)C1C2` (centres unmarked), 10.3%; under `CC(NC(=O)c1ccccc1F)C(=O)O` (centres unmarked), 16.8%.
`CCOC(=O)C1(Cc2cccc(OC)c2)CCN(Cc2ccc(OC)c(O)c2)CC1`: the “hERG current change (%, negative = inhibition) at 1uM” value is given as -16.9%.
Take `CCOc1ccc(CN2CCN(Cc3cccc4c3OCO4)CC2CCO)cc1` (centres unmarked): the “hERG current change (%, negative = inhibition) at 1uM” value is -64.9%.
On to `CC(=O)c1ccc(NC(=O)CN2CCC(C(=O)c3ccc(F)cc3)CC2)cc1`, for which the “hERG current change (%, negative = inhibition) at 1uM” value turned out to be 6.3%.
Take `C/C=C(\C)CN1CCC(Oc2cc(C(=O)NC3CC3)ccc2OC)CC1`: the “hERG current change (%, negative = inhibition) at 1uM” value was -59.9%.
`Cc1ccc2nc(SCC(=O)NC3CCCCC3)nc(=O)n2c1`: the “hERG current change (%, negative = inhibition) at 1uM” value is listed as -4.63%.
With `CC(C)CCCN1C(Nc2ccccc2)=NC[C@@H]1C`, the “hERG current change (%, negative = inhibition) at 1uM” value is reported as -0.21%.
Regarding `COC(=O)C1=C(C)NC(=O)C1(Nc1nccs1)C(F)(F)F` (centres unmarked), the “hERG current change (%, negative = inhibition) at 1uM” value was 8.37%.
In the case of `O=P(O)(CCc1ccccc1)C(O)c1ccccc1` (centres unmarked), the “hERG current change (%, negative = inhibition) at 1uM” value was found to be 5.09%.
Regarding `CC(=O)Nc1ccc2[nH]c3ccccc3c2c1`, the “hERG current change (%, negative = inhibition) at 1uM” value is given as 3.08%.
With `CCCc1nc2c(o1)CC(CC(C)SCC)CC2=O` (centres unmarked), the “hERG current change (%, negative = inhibition) at 1uM” value is -11.3%.
For `COC(C(=O)Nc1ccc(S(=O)(=O)Nc2ccc(C)c(C)c2)cc1)c1ccccc1` (centres unmarked), the “hERG current change (%, negative = inhibition) at 1uM” value was 1.3%.
On to `Cc1ccc(Cn2c(CN3CC(C)OC(C)C3)nc3c2c(=O)[nH]c(=O)n3C)cc1` (centres unmarked), for which the “hERG current change (%, negative = inhibition) at 1uM” value was -3.88%.
Turning to `Cc1ccc2c(c1)N(CC(=O)Nc1ccccc1F)C(=O)CO2`, the “hERG current change (%, negative = inhibition) at 1uM” value is given as 17.1%.
As to `CCC(=O)c1ccc(OCC(O)CN2CCN(C(c3ccccc3)c3ccccc3)CC2)cc1` (centres unmarked), the “hERG current change (%, negative = inhibition) at 1uM” value was -51.4%.
In the case of `CCC(C)[C@H](NC(=O)C1CC(=O)N(c2ccc3c(c2)OCO3)C1)C(=O)NC1CCCCC1` (some centres unmarked), the “hERG current change (%, negative = inhibition) at 1uM” value came out at 29.5%.
`COc1ccc(NC(=O)CN2CCN(CC(=O)Nc3ccc(F)cc3)CC2)cc1Cl`: the “hERG current change (%, negative = inhibition) at 1uM” value is -88.6%.
Turning to `CNc1nc(SC)nc2ccccc12`, the “hERG current change (%, negative = inhibition) at 1uM” value is on record as 16.4%.
With `O=C(NN1C(=O)c2ccccc2NC1c1ccco1)c1ccc(Br)cc1` (centres unmarked), the “hERG current change (%, negative = inhibition) at 1uM” value is -50.4%.
With `COCCn1nnnc1C(c1ccc(OC)cc1OC)N1CCN(c2ccccc2F)CC1.Cl` (centres unmarked), the “hERG current change (%, negative = inhibition) at 1uM” value is recorded as -2.19%.
Under `c1ccc(CNCc2ccc3c(c2)OCO3)nc1` stands 11%; under `Cc1ccc(NC(=O)CN2C(=O)NC(C)(c3ccc(Cl)cc3)C2=O)cc1` (centres unmarked), 14.4%; under `Cc1ccc(C(=O)CSc2nnc(COc3ccc(C#N)cc3)n2-c2ccccc2)cc1`, 11.8%.
Under `CCc1cc(=O)oc2c(C)c(OCC(=O)NCCN3CCOCC3)ccc12` stands 12.8%.
As for `COc1ccccc1C(=O)N/C(=C\c1ccc(Br)cc1)C(=O)NCCCO`, the figure is -0.677%; as for `COc1cccc(C(=O)CN(C(=O)c2ccc(Cl)cc2Cl)N2C(=O)c3ccccc3C2=O)c1`, 8.71%.
As for `Cc1cccc2cc(C#N)c(NCCCn3ccnc3)nc12`, the “hERG current change (%, negative = inhibition) at 1uM” value is recorded as -11.1%.
Regarding `Cc1nc2cc(NCc3nc4ccccc4n3Cc3ccccc3)ccc2n1C`, the “hERG current change (%, negative = inhibition) at 1uM” value is on record as -61.7%.
As for `NS(=O)(=O)c1ccc(CCNc2nc(CN3CCOCC3)nc3sc4c(c23)CCC4)cc1`, the figure is 3.28%; as for `CCCN(CC(=O)Nc1cc(C)on1)S(=O)(=O)c1cccc(C(F)(F)F)c1`, 11.3%; as for `CCOC(=O)C1(CCCc2ccccc2)CCN(S(C)(=O)=O)CC1`, 5.98%.
For `COc1ccc(C2CC(=O)C=C(NCc3ccc4c(c3)OCO4)C2)cc1` (centres unmarked), the “hERG current change (%, negative = inhibition) at 1uM” value was -32.6%.
`O=C(CN1CCC(n2nnc3cc(C(F)(F)F)ccc32)CC1)NCc1cccs1`: the “hERG current change (%, negative = inhibition) at 1uM” value is on record as -56.9%.
In the case of `CCOc1ccc(C(=O)N2CCCC2)cc1`, the “hERG current change (%, negative = inhibition) at 1uM” value is recorded as 10.9%.
Turning to `COc1ccc(CN2C3CCCC2CC(NC(=O)c2cccc(F)c2)C3)cc1` (centres unmarked), the “hERG current change (%, negative = inhibition) at 1uM” value is given as -85.9%.
Consider `O=C(O)c1ccc(S(=O)(=O)N(CCc2ccccc2)Cc2ccc(Cl)cc2)cc1`, for which the “hERG current change (%, negative = inhibition) at 1uM” value was found to be 11.5%.
For `CN(C)S(=O)(=O)N1CCN(c2cc(Cl)ccc2Cl)CC1`, the “hERG current change (%, negative = inhibition) at 1uM” value is given as 16.5%.
Take `CCc1ccc(CN(C)C(=O)c2cc(COc3cccc(C(F)(F)F)c3)on2)nc1`: the “hERG current change (%, negative = inhibition) at 1uM” value amounted to 6.84%.
As to `CCN(CC)S(=O)(=O)c1ccc(C2CNC(=O)C2)cc1` (centres unmarked), the “hERG current change (%, negative = inhibition) at 1uM” value was -53.8%.
Regarding `CN(C)c1ccc(/C=C(/NC(=O)c2ccccc2)C(=O)NCCCn2ccnc2)cc1`, the “hERG current change (%, negative = inhibition) at 1uM” value is 16.1%.
`O=C(c1ccc(CNc2c(N3CCCC3)c(=O)c2=O)cc1)N1CCc2ccccc2C1`: the “hERG current change (%, negative = inhibition) at 1uM” value is recorded as -3.76%.
Consider `COc1ccc(Cl)cc1CSc1n[nH]c(C)n1`, for which the “hERG current change (%, negative = inhibition) at 1uM” value is 16.6%.
For `CCCN1C2=NCCN2c2ccccc21.Cl`, the “hERG current change (%, negative = inhibition) at 1uM” value is listed as 0.0662%.
As for `O=C(NCCc1ccccc1)/C(=C\c1ccc([N+](=O)[O-])cc1)NC(=O)c1ccccc1`, the figure is 3.17%.
On to `CC1CC(C)CN(c2nc3c(c(=O)n(C)c(=O)n3C)n2C)C1` (centres unmarked), for which the “hERG current change (%, negative = inhibition) at 1uM” value is 11.1%.
Turning to `CCN1CCN(C(=O)C2CCN(Cc3nc(-c4cccc(Cl)c4)oc3C)CC2)CC1`, the “hERG current change (%, negative = inhibition) at 1uM” value was -21%.
As for `O=C(CSc1nc2c(sc3ccccc32)c(=O)n1CCCN1CCCC1)NCC1CCCO1` (centres unmarked), the figure is -19.8%.
As for `CCCC(=O)Nc1ccc2c(c1)nc(CCN1CCN(c3ccccn3)CC1)n2C`, the figure is 1.68%.
With `O=C1CC(c2ccc(S(=O)(=O)NC3CC3)cc2)CN1` (centres unmarked), the “hERG current change (%, negative = inhibition) at 1uM” value is listed as 2.43%.
As for `CCOc1cccc(-c2nn3c(-c4cc(C)[nH]n4)nnc3s2)c1`, the figure is -8.21%; as for `CC(=O)N1CCN(C(=O)C2(NC(=O)Nc3ccccc3Cl)CCCCC2)CC1`, 14.2%.
With `Cc1nnc(SCc2ccc(C(=O)c3ccc(Cl)cc3)o2)n1-c1ccccc1`, the “hERG current change (%, negative = inhibition) at 1uM” value was -14.1%.
With `Fc1cccc(Cc2noc(CN3CCOCC3)n2)c1`, the “hERG current change (%, negative = inhibition) at 1uM” value turned out to be 10.8%.
For `Cc1c(C(=O)N(CCc2ccccc2)Cc2ccccc2)cccc1[N+](=O)[O-]`, the “hERG current change (%, negative = inhibition) at 1uM” value is given as 12.7%.
Consider `c1cncc(-c2nc3ccccn3c2Nc2ccc3c(c2)OCCO3)c1`, for which the “hERG current change (%, negative = inhibition) at 1uM” value worked out at 4.02%.
For `COc1cccc(NC(=O)Nc2nnc(-c3ccccc3SCc3ccccc3)s2)c1`, the “hERG current change (%, negative = inhibition) at 1uM” value was 2.04%.
Regarding `CN1C(=O)C(Cc2cccs2)C(=O)N(C)C1=O`, the “hERG current change (%, negative = inhibition) at 1uM” value is listed as 15.2%.
Take `CN(C)CCCNc1ncc(C(F)(F)F)cc1Cl`: the “hERG current change (%, negative = inhibition) at 1uM” value was 10.3%.
In the case of `O=C1NCCc2c1[nH]c1ccccc21`, the “hERG current change (%, negative = inhibition) at 1uM” value came out at -4.21%.
Under `Cc1cccc(C)c1NC(=O)CNC(=O)c1ccc(N2CCCC2)c([N+](=O)[O-])c1` stands -2.53%; under `Cc1ccc(C)c(Oc2coc3cc(O)ccc3c2=O)c1`, 0.658%; under `CCOc1ccccc1-n1c(SCC(=O)Nc2nccs2)nnc1-c1ccoc1C`, 11.5%.
Turning to `Cc1ccc(C(O)CN2C3=NCCN3c3ccccc32)cc1.Cl` (centres unmarked), the “hERG current change (%, negative = inhibition) at 1uM” value is recorded as -40.9%.
`CCCCN(CC)CCCNC(=O)c1cn(-c2ccc(OC)cc2)c(=O)c2ccccc12`: the “hERG current change (%, negative = inhibition) at 1uM” value is -7.85%.
Regarding `Cc1cccn2c(=O)nc(SCC(=O)N3CCC(C)CC3)nc12`, the “hERG current change (%, negative = inhibition) at 1uM” value is listed as 2.05%.
As to `CCN1/C(=C/c2ccc3ccccc3[n+]2CCCS(=O)(=O)[O-])C=Cc2cc(C)ccc21`, the “hERG current change (%, negative = inhibition) at 1uM” value is 13%.
As for `Cc1ccc(NC(=O)CSc2nnc(-c3cccnc3)n2CCN2CCCCC2)cc1`, the figure is -53.7%.
For `O=C1CC2(CCN(C(=O)c3cccc(Br)c3)CC2)Oc2ccccc21`, the “hERG current change (%, negative = inhibition) at 1uM” value is on record as -56%.
Regarding `O=C(CCn1c(=O)[nH]c2ccccc2c1=O)N1CCN(c2ccc(Cl)cc2)CC1`, the “hERG current change (%, negative = inhibition) at 1uM” value is reported as -4.13%.
`O=C(NCc1ccc(C(=O)N2CCC3(CC2)OCCO3)cc1)c1ccc2c(c1)OCO2`: the “hERG current change (%, negative = inhibition) at 1uM” value is listed as 5.42%.
In the case of `O=c1cc(-c2ccccc2)oc2ccc(O)cc12`, the “hERG current change (%, negative = inhibition) at 1uM” value is 4.17%.
For the compound `COc1ccc([C@@H]2Sc3cc(OC)ccc3N(CCN(C(C)C)C(C)C)C(=O)[C@H]2OC(C)=O)cc1.Cl`, the “hERG current change (%, negative = inhibition) at 1uM” value is listed as -70%.
Turning to `COc1ccc(O)c(C2(O)C(=O)c3ccccc3C2=O)c1`, the “hERG current change (%, negative = inhibition) at 1uM” value turned out to be 14.2%.
Take `Cc1ccc(-n2nnnc2SCc2ccc(C(=O)O)cc2)cc1C`: the “hERG current change (%, negative = inhibition) at 1uM” value is -80.9%.
Under `COc1ccc(CC2(CO)CCN(Cc3cccc4nccnc34)CC2)cc1` stands -53%; under `CCOC(=O)C1(Cc2ccc(Cl)cc2)CCN(C(C)CCn2cccn2)CC1` (centres unmarked), -87.1%.
